Our source for the inhibition values is PubChem BioAssay AID1822 (The Scripps Research Institute Molecular Screening Center, 2009).

Hit rate of the full screen: of about 290,000 compounds, about 3,500 (1.2%) were called active. The full list was thinned out, with actives kept by preference. Unmarked numbers belong to inactive results.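 The calls were made as follows: active = inhibition above the campaign mean inhibition over all tested compounds plus 3 SD (cut at about 28% in these data); inactive = the rest.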

In this assay the test system is M18 aspartyl aminopeptidase (Plasmodium falciparum 3D7). Kind of assay: PfM18AAP inhibitors, malaria aminopeptidase, primary screen, biochemical, QFRET, recombinant enzyme (AID 1822).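 Also: 0% = plate median of test compound wells and 100% = 2 mM ZnCl2.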 To be noted: H-Glu-NHMec fluorogenic cleavage, at 7.35 µM, stronger effect = higher value.
For `O=C(CCc1nnc2ccc(NCc3ccco3)nn12)Nc1cc(F)ccc1F`, the inhibition was 26%.

Turning to `COc1ccccc1OCc1nc2ccccc2s1`, the inhibition was 2.93%. For `Cc1ccsc1/C=N/n1c(=S)[nH]nc(C)c1=O`, the inhibition was 2.51%. As to `Cc1ccccc1Nc1nnc(SCC(=O)c2cc3ccccc3o2)s1`, the inhibition is 28.2% (active).

Consider `CN(C(=O)CC1C(=O)NCCN1Cc1ccc2ccccc2c1)C1CCOCC1` (centres undefined), for which the inhibition was 9.14%. Next, `CC(C)C(=O)Nc1nnc(SCC(=O)N2C(C)CCCC2C)s1` (centres undefined): -5.69%; `CC(C)(C)C(=O)NNC(=O)c1ccc(Oc2cc(Cl)cc(Cl)c2)o1`: 7.33%; `COc1ccc(N2CCN(C(=O)Cn3cnc4sc(C)c(S(=O)(=O)N5CCOCC5)c4c3=O)CC2)cc1`: 2.52%.

Consider `O=C(N/N=C/c1ccc(O)c(O)c1)C1c2ccccc2Oc2ccccc21`, for which the inhibition is 66.5% (active).

As to `O=C(Cc1ccccc1)Nc1ccc(NC(=O)c2cccnc2)cc1`, the inhibition is -1.2%. For `COc1ccc(OC)c(/C=N/NC(=O)CSc2nnc(C)n2-c2ccccc2)c1`, the inhibition was -0.06%.

As to `S=c1[nH]nc(-c2ccco2)n1/N=C/c1ccc(Br)s1`, the inhibition was 28% (active). For the molecule `COc1ccc(CNC(=O)CN(C(=O)c2csnn2)c2cnc3ccccc3c2)cc1`, the inhibition was 3.77%.

Regarding `S=C(Nc1cccnc1)Nc1ccccn1`, the inhibition is 11.1%. `CCOC(=O)c1c(C)[nH]c(C)c1S(=O)(=O)NCCCc1ccco1`: the inhibition was -16.1%.

Turning to `Cc1ccc2nc(-c3cccc(Br)c3)cc(C(=O)Nn3cnnc3)c2c1`, the inhibition is 60.7% (active).

Turning to `Cc1cc(C)c([N+](=O)[O-])cc1-c1ccc(/C=N/NC(=O)c2nonc2N)o1`, the inhibition was 4.59%. For `CC(=O)N(C)c1ccc(NC(=O)C(F)(F)F)cc1`, the inhibition was -1.27%. For the molecule `CCC(C)NC(=O)CSC1=Nc2ccccc2C2=NC(CCC(=O)NCc3ccco3)C(=O)N12` (centres undefined), the inhibition is -0.47%. Regarding `CN(C)c1ccnc2sc(C(=O)c3ccccc3)c(N)c12`, the inhibition was 1.38%. For `O=C(Nc1ccc(F)cc1)C1CCCN(S(=O)(=O)c2ccc(-n3cnnn3)cc2)C1` (centres undefined), the inhibition was -11.3%.

Take `O=C(Cc1ccccc1)NC(=S)Nc1ccc(N2CCCCC2)cc1`: the inhibition is -3.44%. Regarding `O=C(CCn1nnc2ccccc21)OCC(=O)c1ccc([N+](=O)[O-])cc1`, the inhibition is 21.8%. For the molecule `Cc1cccc(C(=O)NNC(=O)CSc2nnc(C(C)C)n2C)c1`, the inhibition is -1.87%. As to `O=C(CN(Cc1ccccc1)C(=O)CCC(=O)Nc1ccccn1)NCCc1ccccc1`, the inhibition is 0.21%. With `COc1ccc(OC)c(/C(C)=N\NC(=O)c2cc3cc(Cl)ccc3n2C)c1`, the inhibition was 3.86%. Next, `O=S(=O)(c1ccc(Cl)cc1)N1CCCN(c2ccc(C(F)(F)F)cn2)CC1`: -1.37%; `Cc1cc(C)cc(Oc2c(C(F)(F)F)oc3cc(OCC(=O)O)ccc3c2=O)c1`: 0.89%; `COc1cc(/C=N/Nc2ccc(C)cc2)cc(Br)c1O`: 18.2%.

As for `COC(=O)c1ccccc1Sc1c(/C=N/OCc2ccc(Cl)cc2)c(C(F)(F)F)nn1C`, the inhibition was 2.22%. Take `COc1cccc(NC(=O)N2CCC(NC(=O)C(Cc3cccc(C)c3)NC(C)=O)CC2)c1` (centres undefined): the inhibition is -1.52%. As for `O=C(CN1CCCC1)Nc1sc2c(c1C(=O)Nc1ccccc1)CCCC2`, the inhibition was 7.15%.

Turning to `Cc1cccc(N(Cc2ccccc2)C(=O)c2ccccc2F)c1`, the inhibition is 0.68%. Turning to `COc1cc(C2C(C(=O)c3ccco3)=C(O)C(=O)N2c2cc(C)on2)ccc1OCc1ccccc1` (centres undefined), the inhibition was 1.75%. On to `CCc1ccc(-c2cc3c(=O)n(CC(=O)NCCCN4CCN(Cc5ccccc5)CC4)nc(C)n3n2)cc1`, for which the inhibition was -0.45%. Next, `CC(=O)N/N=C/c1cc2c(cc1[N+](=O)[O-])OCO2`: 6.95%; `Cc1nc([N+](=O)[O-])nn1C12CC3CC(CC(Br)(C3)C1)C2`: 13.9%; `CC1CCN(S(=O)(=O)c2ccc3c(ccn3CC(=O)O)c2)CC1`: 4.44%.

Regarding `Cc1nn(CC(=O)NC2CCCCC2)c(=O)c2cccn12`, the inhibition is -6.41%. In the case of `O=C(Nc1cccnc1Cl)c1cc(-c2cccc(Cl)c2)on1`, the inhibition is -1.19%. On to `COC(=O)c1c(NC(=O)CCN2CCOCC2)sc2c1CCCC2`, for which the inhibition is -1.78%. The same measure for `Cc1cc(C)c2nc(N(CCN(C)C)C(=O)/C=C/c3cccs3)sc2c1`: 0.71%; for `N=c1c2c3c(sc2ncn1N)CCCCC3`: -3.67%. `COc1ccc(OC)c2sc(NC(=O)C3COc4ccccc4O3)nc12` (centres undefined): the inhibition is -7.49%. In the case of `O=C(CN1CCN(c2ccc(O)cc2)CC1)Nc1cc(S(=O)(=O)N2CCOCC2)ccc1Cl`, the inhibition is 30.2% (active). As for `Cc1ccc(-c2noc(CC(c3ccccc3)c3ccccc3)n2)cc1`, the inhibition was 34.4% (active). Turning to `COc1cc(/C=N/NC(=S)Nc2cccnc2)cc(OC)c1O`, the inhibition is 44.8% (active). For the molecule `CN(C)S(=O)(=O)c1cccc(NC(=S)NCc2ccc3c(c2)OCO3)c1`, the inhibition is -10.4%.

For `COc1cccc2sc(NNC(=O)c3nc4ccccc4s3)nc12`, the inhibition was 30.1% (active). As for `COc1ccc(S(=O)(=O)N2CCC(C(=O)NCCC(=O)NCc3cccc(OC)c3)CC2)cc1`, the inhibition is -4.58%. For `CCOc1ccc(-n2c(O)c(/C=N/c3ccnn3Cc3ccncc3)c3ccccc3c2=O)cc1`, the inhibition was 5.65%. In the case of `CN(C)c1ccc(-c2nnc(-c3cccnc3)o2)cc1`, the inhibition was 10.3%. In the case of `CC(C)c1ccc(S(=O)(=O)NC2CCCC2)cc1`, the inhibition is -8.03%. As for `Cc1cccc(C(=O)NC(=S)N(C)C2CCCCC2)c1`, the inhibition was 7.02%. As for `Cc1ccc(C(=O)N/C(=C\c2ccco2)C(=O)N2CCSCC2)cc1C`, the inhibition is -11%. The same measure for `CN(C)[C@@H]1C(=O)C(C(N)=O)=C(O)[C@@]2(O)C(=O)C3=C(O)c4c(O)ccc(Cl)c4[C@@H](O)[C@H]3C[C@@H]12`: 37% (active); for `CC(C)c1ccc(NC(=O)[C@@H](NC(=O)N2CC(=O)Nc3ccccc32)C(C)C)cc1`: -1.48%; for `CC(C)OC(=O)c1c(NC(=O)c2ccco2)sc2c1CCCC2`: -7.19%. On to `COc1ccc(Cc2nnc(N/N=C/c3ccccc3O)[nH]c2=O)cc1OC`, for which the inhibition was 54.3% (active).

For orientation: inhibition means the relative decrease from the control value, in per cent.
